Reference: PubChem BioAssay AID624331 (National Center for Advancing Translational Sciences (NCATS), 2012)
Results filed as inconclusive are left out. A number with no mark means an inactive call. Activity calls are given as the source filed them. The call rests on the fitted dose curve; in most records, active means well fitted activation curve with a large enough effect; inconclusive means small, poorly fitted or top-dose-only effect; inactive means no such curve, though single readings can be large or run the other way.

Experiment: qHTS assay for re-activators of p53 using a Luc reporter: Hit Validation with no p53 Expressed; on activity change, positive = activation: 0% is about no effect
Conditions: p53-null cells, luciferase reporter counter-screen; series mostly up to 46.1 µM; activity change, positive = activation: at the top concentration
Outline: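 Without p53 expression, cells (1000/well, Opti-MEM + 10% FBS) were exposed 24 h at 37 deg C to compounds in a 1:5 series from 10 mM stock (top 46.1 µM in well). Luminescent signal read 10 min after Amplite addition; actives flag unspecific activation.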
Potency means the concentration at half of the fitted maximal effect.

| SMILES | activity change, positive = activation | Potency |
| --- | --- | --- |
| CN(c1ccc(C(=O)COC(=O)C2CC2)cc1)S(C)(=O)=O | -4.32% |  |
| c1ccc(COc2ccc(OCCOCCn3cncn3)cc2)cc1 |  | 1.3 µM (active) |
| O=[N+]([O-])c1cc(C(F)(F)F)ccc1NCCc1c[nH]c2ccccc12 | -38.7% |  |
| N#C/C(=C/c1cccnc1)c1ccccc1 | -42.3% |  |
| Cc1cccc(N2CCN(S(=O)(=O)c3ccc4c(c3)CCC(=O)N4)CC2C)c1 (centres undefined) | -36.5% |  |
| O=S(=O)(N/N=C/c1ccccc1OCc1ccc(Cl)cc1)c1ccccc1 | -19.1% |  |
| COc1ccc(N2COC3c4cccc5cccc(c45)C32)cc1 (centres undefined) | 472% |  |
| OC1(C2(O)CC(c3ccccc3)ON2)CCCCC1 (centres undefined) | 33.1% |  |
| Oc1ccc(N=Cc2c(O)ccc3ccccc23)cc1 | -33% |  |
| CN(C)c1ccc(CNC2CC(C)(C)NC(C)(C)C2)cc1 | 24.5% |  |
| Cc1ccc(NC(=O)C2CCCO2)cc1[N+](=O)[O-] (centres undefined) | -2.44% |  |
| N#CC1=C(N)N2C(=C(C#N)C13CCCCC3)SC1CCCCC12O (centres undefined) | -19.8% |  |
| CCc1cc2c(=O)c(-c3ccc4c(c3)OCCO4)coc2cc1OS(C)(=O)=O | 59.3% |  |
| COc1cc(NC(=O)CSCc2ccc(Cl)cc2)c(C(=O)O)cc1OC | -44% |  |
| O=C(Nc1ccc(Cl)cc1)Nc1nnc(SCc2ccccc2)s1 | -21.5% |  |
| COc1ccccc1/C=C/C(=O)Nc1ccc2c(c1)CCC2 |  | 2.91 µM (active) |
| Cc1nc2ccccc2nc(C)c1=NOCc1ccccc1Cl | -25.3% |  |
| CC1CCc2c(sc(NC(=O)C3=COCCO3)c2C(N)=O)C1 (centres undefined) | -11.5% |  |
| O=C(CSc1nnc(-c2ccc3c(c2)OCCO3)o1)N1CCCC1 | 21.1% |  |
